Results filed as inconclusive are left out. Activity calls are given as the source filed them. Rule for the calls: active = hit-call score of the fitted dose curve at least 0.9, where 1 is the maximum; inconclusive = response in the unintended direction; inactive = score below 0.9.
Assays:
[1] = TOX21_p53_BLA_p2_viability: Viability Assessment in the Tox21 HCT-116 p53 Agonism Beta-lactamase Assay, Phase 2 (AID 2283591);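 note: compound exposure lasted 16 h at 37 °C; actives lower the ATP signal meaning cytotoxicity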
In short: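 Cytotoxicity readout: CellTiter-Glo ATP luminescence, 30 min at room temperature, after the beta-lactamase read. Cells were HCT116 exposed 16 h at 37C to compounds pin-transferred at 217-fold dilution from DMSO stocks.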

[2] = target: Cellular tumor antigen p53 (Homo sapiens) (UniProt P04637); test: TOX21_p53_BLA_p2_ratio: Tox21 HCT-116 p53 Agonism Beta-lactamase Assay, Ratio, Phase 2 (AID 2283592)
Cellular tumor antigen p53 (Homo sapiens), sequence (P04637 whole entry, looked up): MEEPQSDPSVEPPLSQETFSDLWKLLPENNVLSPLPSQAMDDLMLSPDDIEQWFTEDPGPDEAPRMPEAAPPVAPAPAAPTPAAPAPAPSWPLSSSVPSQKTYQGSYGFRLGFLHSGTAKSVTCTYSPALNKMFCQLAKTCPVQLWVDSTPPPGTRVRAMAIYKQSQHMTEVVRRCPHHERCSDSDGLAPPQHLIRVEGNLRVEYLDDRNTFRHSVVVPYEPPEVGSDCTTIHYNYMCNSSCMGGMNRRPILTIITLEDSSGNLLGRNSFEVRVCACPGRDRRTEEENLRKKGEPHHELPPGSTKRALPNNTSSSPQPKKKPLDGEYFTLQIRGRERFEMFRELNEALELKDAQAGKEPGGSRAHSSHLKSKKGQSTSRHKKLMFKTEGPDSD
In short: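 HCT116 cells carrying a p53-responsive beta-lactamase reporter were plated, incubated 5 h at 37C, then dosed with compounds in DMSO (217-fold dilution) for 16 h. CCF4-AM substrate was added for 2 h at room temperature; the 460/530 nm emission ratio gave gain-of-signal activity relative to DMSO.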

[3] = TOX21_p53_BLA_p3_viability: Viability Assessment in the Tox21 HCT-116 p53 Agonism Beta-lactamase Assay, Phase 3 (AID 2283593);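 note: cells exposed to compound for 16 h before reading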
In short: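 Cellular ATP was quantified by CellTiter-Glo luminescence, read after 30 min at room temperature. Beforehand, HCT116 cells (4000/well) received compound 5 h post-seeding, 217-fold diluted from DMSO, then incubated 16 h at 37C.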

[4] = target: Cellular tumor antigen p53 (Homo sapiens) (UniProt P04637); test: TOX21_p53_BLA_p3_ratio: Tox21 HCT-116 p53 Agonism Beta-lactamase Assay, Ratio, Phase 3 (AID 2283596)
In short: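 HCT116 p53-bla cells (4000/well) given compound in DMSO (217-fold dilution) after 5 h, incubated 16 h at 37C. CCF4-AM substrate 2 h at room temperature; 460/530 nm emission ratio, gain fitted against DMSO.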

[5] = TOX21_p53_BLA_p5_viability: Viability Assessment in the Tox21 HCT-116 p53 Agonism Beta-lactamase Assay, Phase 5 (AID 2283600)
In short: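 Cells were plated at 4000/well, rested 5 h at 37C, then given compounds in DMSO (217-fold dilution) for 16 h at 37C, 5% CO2. Following the CCF4-AM beta-lactamase read, CellTiter-Glo was added and luminescence was read after 30 min at room temperature.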

[6] = target: Cellular tumor antigen p53 (Homo sapiens) (UniProt P04637); test: TOX21_p53_BLA_p4_ratio: Tox21 HCT-116 p53 Agonism Beta-lactamase Assay, Ratio, Phase 4 (AID 2283601)
In short: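 Signal is the blue/green (460nm/530nm) ratio of cleaved versus uncleaved CCF4-AM substrate, read after 2 h substrate loading. Cells were HCT116 carrying the p53-responsive beta-lactamase reporter, dosed 16 h at 37C, 5% CO2; CellTiter-Glo measured in parallel.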

[7] = TOX21_p53_BLA_p4_viability: Viability Assessment in the Tox21 HCT-116 p53 Agonism Beta-lactamase Assay, Phase 4 (AID 2283597);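 note: hits lower the luminescence signal meaning cytotoxicity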
In short: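 HCT116 p53-bla cells (4000/well) rested 5 h at 37C, then received compounds in DMSO (217-fold dilution) for 16 h at 37C, 5% CO2. CellTiter-Glo was added after the CCF4-AM read, and luminescence was read after 30 min at room temperature.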

[8] = target: PGR (gene 5241) (UniProt P06401); test: TOX21_PR_BLA_Followup_Antagonist_ratio: Tox21 HEK293 Progesterone Receptor (PR) Antagonism Beta-lactamase Follow-Up Assay, Ratio (AID 2283934);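 note: PR-UAS-bla HEK293T cells stimulated with 1 nM R5020 agonist for 16 hr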
PGR (gene 5241), sequence (P06401 whole entry, looked up): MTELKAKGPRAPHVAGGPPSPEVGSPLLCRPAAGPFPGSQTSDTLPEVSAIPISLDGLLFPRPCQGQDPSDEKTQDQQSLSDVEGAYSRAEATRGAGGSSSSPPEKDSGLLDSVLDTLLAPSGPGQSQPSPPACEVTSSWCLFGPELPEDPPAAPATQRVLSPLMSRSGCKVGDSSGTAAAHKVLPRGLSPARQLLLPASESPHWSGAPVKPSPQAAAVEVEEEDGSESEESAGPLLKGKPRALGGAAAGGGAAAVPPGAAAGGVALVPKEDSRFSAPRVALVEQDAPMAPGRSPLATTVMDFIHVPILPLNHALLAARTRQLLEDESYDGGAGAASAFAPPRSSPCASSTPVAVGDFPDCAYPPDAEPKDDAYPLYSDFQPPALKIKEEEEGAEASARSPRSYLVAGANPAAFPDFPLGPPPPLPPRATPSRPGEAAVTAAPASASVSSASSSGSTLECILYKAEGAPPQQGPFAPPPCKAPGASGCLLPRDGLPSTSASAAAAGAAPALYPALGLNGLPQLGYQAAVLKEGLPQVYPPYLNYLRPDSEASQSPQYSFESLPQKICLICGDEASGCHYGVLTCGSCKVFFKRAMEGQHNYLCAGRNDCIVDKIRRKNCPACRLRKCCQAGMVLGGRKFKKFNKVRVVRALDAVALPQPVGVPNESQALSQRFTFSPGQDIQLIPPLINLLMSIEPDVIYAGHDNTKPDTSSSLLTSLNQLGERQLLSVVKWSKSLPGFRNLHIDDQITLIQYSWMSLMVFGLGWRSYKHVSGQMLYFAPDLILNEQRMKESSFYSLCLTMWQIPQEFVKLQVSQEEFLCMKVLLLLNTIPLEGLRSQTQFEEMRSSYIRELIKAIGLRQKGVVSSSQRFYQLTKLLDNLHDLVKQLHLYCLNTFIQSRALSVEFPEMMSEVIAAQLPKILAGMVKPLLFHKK
In short: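 Antagonist mode used 1 nM R5020 (final) as agonist on a beta-lactamase reporter line in HEK293T cells. Activity was taken from the substrate cleavage ratio after 16 hr exposure.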

[9] = target: Cellular tumor antigen p53 (Homo sapiens) (UniProt P04637); test: TOX21_p53_BLA_p5_ratio: Tox21 HCT-116 p53 Agonism Beta-lactamase Assay, Ratio, Phase 5 (AID 2283599)
In short: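 Beta-lactamase reporter ratio (blue 460 nm over green 530 nm, 405 nm excitation) after 2 h CCF4-AM loading, in HCT-116 cells exposed 16 h at 37 C to compounds pinned at 217-fold dilution. Increases relative to DMSO baseline scored.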

Measured: AC50

SCCSCCS
inactive: [1] | [2] | [3] | [4] | [5] | [6]

O=C(O)C=CC(=O)Nc1ccc(S(=O)(=O)Nc2nccs2)cc1
inactive: [1] | [2] | [3] | [7]

Nc1cc(S(=O)(=O)O)ccc1S(=O)(=O)O
inactive: [1] | [2] | [3] | [7]

CC(=O)OCC(=O)[C@@]1(O)CCC2C3CCC4=CC(=O)CC[C@]4(C)C3C(O)C[C@@]21C (some centres not stated)
inactive: [1] | [2] | [3] | [4] | [5] | [6] | [8]

FC(F)(F)C(F)(F)C(F)(F)C(F)(F)C(F)(F)C(F)(F)C(F)(F)C(F)(F)Br
inactive: [1] | [2] | [3] | [4] | [9] | [6]

CC(=O)O[C@H]1C[C@@H]2CC[C@@H]3[C@H](CC[C@@]4(C)[C@H]3C[C@H]([N+]3(C)CCCCC3)[C@@H]4OC(C)=O)[C@@]2(C)C[C@@H]1N1CCCCC1
inactive: [1] | [2] | [3] | [4] | [5] | [6]

O=C(CCCCC(=O)Nc1c(I)cc(I)c(C(=O)O)c1I)Nc1c(I)cc(I)c(C(=O)O)c1I
inactive: [1] | [2] | [3] | [7] | [9]

O=P(O)(O)C(Sc1ccc(Cl)cc1)P(=O)(O)O
inactive: [1] | [2] | [3] | [7] | [9] | [5]

O=C1CCC(=O)O1
inactive: [1] | [2] | [3] | [7] | [9]

C=CCCC
inactive: [1] | [2] | [3] | [7] | [9] | [5]

Oc1ccccc1C=NCc1ccccc1
inactive: [1] | [2] | [3] | [7] | [9] | [5]

COc1ccc(CNCC(O)COc2ccc3[nH]c(=O)ccc3c2)cc1OC (configuration not stated)
inactive: [1] | [2] | [3] | [7] | [9] | [5]

C=C(C)C(=O)OCCN(CC)CC
inactive: [1] | [2] | [3] | [7] | [9]

CC(C)(COP(=O)(O)OP(=O)(O)OC[C@H]1O[C@@H](n2cnc3c(N)ncnc32)[C@H](O)[C@@H]1OP(=O)(O)O)C(O)C(=O)NCCC(=O)NCCS (some centres not stated)
inactive: [1] | [2] | [3] | [7] | [9] | [5]

COC(=O)C1=C(C)NC(C)=C(C(=O)O[C@@H]2CCCN(Cc3ccccc3)C2)[C@@H]1c1cccc([N+](=O)[O-])c1
inactive: [1] | [2] | [3] | [7] | [9] | [5] | [6]

CC(C)OCC1CO1 (configuration not stated)
inactive: [1] | [2] | [3] | [7] | [9]

COc1cc(C)c(Cc2cnc(N)nc2N)cc1OC
inactive: [1] | [2] | [3] | [7] | [9]

CCCCCSCCCCC
inactive: [1] | [2] | [3] | [7] | [9] | [5]

O=C(CCCN1CCN(c2ccc(F)cc2)CC1)NC1c2ccccc2CSc2ccccc21 (configuration not stated)
inactive: [1] | [2] | [3] | [7] | [9] | [5]

C[C@H]1C[C@H]2[C@@H]3CCC4=CC(=O)C=C[C@]4(C)[C@@]3(F)[C@@H](O)C[C@]2(C)[C@@]1(O)C(=O)CCl
inactive: [1] | [2] | [3] | [7]

N=C1N=C(N)c2cc3ccccc3cc21
active: [1] 23.6 µM | [2] 11.6 µM | [3] 38.5 µM | [7] 21 µM | [9] 15 µM | [5] 27.4 µM | [6] 19.8 µM

C=CCOc1c(Br)cc(C(C)(C)c2cc(Br)c(OCC=C)c(Br)c2)cc1Br
inactive: [1] | [2] | [3] | [7] | [9] | [5]

CCOc1ccc(NC(C)=O)cc1N
inactive: [1] | [2] | [3] | [7] | [9] | [5] | [6]

O=c1[nH]cnc2[nH]cc(CN3CCCCC3)c12
inactive: [1] | [2] | [3] | [7] | [9] | [5]

CCOC(=O)[C@H](CCc1ccccc1)N[C@@H](C)C(=O)N1CCC[C@H]1C(=O)O
inactive: [1] | [2] | [3] | [7] | [9] | [5]

CC(C)CN(C[C@@H](OP(=O)(O)O)[C@H](Cc1ccccc1)NC(=O)O[C@H]1CCOC1)S(=O)(=O)c1ccc(N)cc1
inactive: [1] | [2] | [3] | [7] | [9]

CCOc1ccc(N=C(C)Nc2ccc(OCC)cc2)cc1
inactive: [1] | [2] | [3] | [7] | [9] | [5]

CCOC(=O)c1cc(-c2ccccc2)nc2ccc(C)cc12
inactive: [1] | [2] | [3] | [7] | [9] | [5]

COc1cc(Br)c(C[N+]2(CCOCCC3CCC4CC3C4(C)C)CCOCC2)cc1OC (configuration not stated)
inactive: [1] | [2] | [3] | [7] | [9] | [5]

OCC1O[C@@H](O[C@@H]2C(CO)OC(O)C(O)C2O)C(O)C(O)C1O (some centres not stated)
inactive: [1] | [2] | [3] | [7] | [9] | [5]

NC(=S)NS(=O)(=O)c1ccc(N)cc1
inactive: [1] | [2] | [3] | [7] | [9] | [5]

OCCN1CCN(CC/C=C2/c3ccccc3Sc3ccc(Cl)cc32)CC1
inactive: [1] | [2] | [3] | [7]

From PubChem BioAssay (EPA / NIEHS)
